From PubChem BioAssay AID588342 (National Center for Advancing Translational Sciences (NCATS), 2011)
The whole screen tested about 360,000 compounds, of which about 25,000 (6.9%) were called active. A call without a number means that no potency is given here. Another 9% or so got no clear call; they are omitted. For the sample, actives were picked, then their nearest neighbours and some compounds at random. Unmarked numbers belong to inactive results. Calls come from the whole dose curve; as a rule, active = well fitted inhibition curve with a large enough effect; inconclusive = small, poorly fitted or top-dose-only effect; inactive = flat fitted curve, though single readings scatter.

molecular target: Luciferin 4-monooxygenase (Photinus pyralis) (UniProt P08659); test: qHTS profiling assay for firefly luciferase inhibitor/activator using purifed enzyme and Km concentrations of substrates (counterscreen for miR-21 project); conditions: purified FLuc, luminescence inhibition; series mostly up to 57.5 µM; note: nearly all actives have a fitted effect of over 55% in size
Method in brief: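 Purified P. pyralis luciferase (10nM final) with 10uM D-luciferin and 10uM ATP (Km levels) in 50mM Tris acetate pH 7.5, 10mM Mg acetate, 0.01% Tween-20, 0.05% BSA; qHTS 6-point titration, ~60 µM downward; luminescence read.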
Potency is the fitted concentration of half-maximal effect.

Luciferin 4-monooxygenase (Photinus pyralis), sequence (P08659 whole entry, looked up): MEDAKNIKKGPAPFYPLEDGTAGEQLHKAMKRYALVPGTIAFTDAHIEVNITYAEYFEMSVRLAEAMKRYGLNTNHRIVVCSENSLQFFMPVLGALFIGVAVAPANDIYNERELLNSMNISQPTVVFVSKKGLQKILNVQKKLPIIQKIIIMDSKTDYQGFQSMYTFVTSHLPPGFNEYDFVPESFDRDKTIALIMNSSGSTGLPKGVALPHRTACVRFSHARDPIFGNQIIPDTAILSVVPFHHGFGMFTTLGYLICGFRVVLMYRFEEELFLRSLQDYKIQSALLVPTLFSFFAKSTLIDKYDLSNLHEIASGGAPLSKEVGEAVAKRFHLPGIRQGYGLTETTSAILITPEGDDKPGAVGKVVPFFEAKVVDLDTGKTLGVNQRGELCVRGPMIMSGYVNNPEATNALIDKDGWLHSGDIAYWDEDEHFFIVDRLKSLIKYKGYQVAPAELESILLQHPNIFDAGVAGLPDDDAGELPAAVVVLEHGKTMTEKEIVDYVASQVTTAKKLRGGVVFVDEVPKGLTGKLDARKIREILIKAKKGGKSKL

SMILES | Potency | activity change, negative = inhibition
O=C(N/N=C/c1sc(N2CCCCC2)nc1-c1cccs1)c1cccnc1 | 21.3 µM (active) | 
Cc1ccccc1NC(=O)CN1C(=O)C(C)(C)c2ccccc21 | inactive | 
COc1ccc(NC(=O)c2ccco2)cc1NC(=O)COc1ccc(C)c(C)c1 | inactive | 
CN(C)c1nc(N)nc(Cn2nnc(-c3ccc(C(F)(F)F)cc3)n2)n1 | inactive | 
COC(=O)c1cc(OC)c(OC)cc1NC(=O)CSc1ccc(C)cc1 | inactive | 
Cc1ccc(-n2c(CNc3ccc(F)cc3)nnc2SCC(=O)N2CCOCC2)cc1 | inactive | 
COc1ccc(Cn2ccc3nc(C)c(C(=O)Nc4ccc(C)c(F)c4)cc3c2=O)cc1 | inactive | 
Cc1ccc(S(=O)(=O)Cc2cc(-c3ccc(Cl)cc3)no2)cc1 | inactive | 
CCOC(=O)C1CCCN(C(=O)c2ccc(-n3ccc4ccccc43)s2)C1 (centres undefined) | inactive | 
O=C(O)CCCCCNc1ncnc2ccc(Br)cc12 | inactive | 
CCCNC(=O)C1CCC(Cn2c(=O)c3sccc3n(Cc3ccccc3F)c2=O)CC1 (centres undefined) | inactive | 
O=C(N/N=C/c1c[nH]c2ccccc12)c1ccccc1O | 6.01 µM (active) | 
CC(C)(C)OC(=O)NCCCCCNC(=O)c1[nH]cnc1C(=O)Nc1nccs1 | inactive | 
COc1ccc(NC(=S)NC2CCS(=O)(=O)C2)cc1 (centres undefined) | inactive | 
Cc1ccc(Cl)cc1N(C)C(=O)C1CCCN(c2ncnc3onc(-c4ccc(F)cc4)c23)C1 (centres undefined) | inactive | 
COC(=O)c1ccc(COC(=O)CNC(=O)c2cccc(OC)c2)o1 | inactive | 
CCc1ccccc1OCC(=O)Nc1ccc2c(c1)OCCO2 | 10.7 µM (active) | 
O=C1c2ccccc2C(=O)N1Cc1cc(-c2ccccc2Cl)no1 | inactive | 
Cc1c(Cl)cccc1NC(=O)Cn1cc(C(=O)c2cccs2)c2ccccc21 | inactive | 
Cc1ccc2c(=O)cc(C(=O)Nc3sc4c(c3C(=O)NCc3cccnc3)CCCC4)oc2c1 | inactive | 
O=c1cc(CSc2ncn[nH]2)[nH]c2ccc(F)cc12 | inactive | 
COc1cccc(NC(=O)CN(C)C(=O)CSCc2nc3scc(-c4cccs4)c3c(=O)[nH]2)c1 | inactive | 
CCCOC(=O)c1ccc(N2C(=O)c3ccccc3C2=O)cc1 | inactive | 
COc1cccc(CNC(=O)CSc2c3c(nc4cc(Cl)ccc24)CCCC3)c1 | inactive | 
Cc1c(NC(=O)C(C)(C)C)cccc1-c1nc2ccccc2s1 | 4.78 µM (active) | 
Cc1cccc(-c2nc(Nc3ccc(O)cc3)c3ccccc3n2)c1 | 19 µM (active) | 

SMILES | Potency | activity change, negative = inhibition
COc1cc2ccccc2cc1C(=O)N1CCOCC1 | inactive | 
CCCn1c(C(O)c2ccc(OCC)cc2)nc2ccccc21 (centres undefined) | inactive | 
Cc1ccc2[nH]cc(CCCN3C(=O)c4ccccc4C3=O)c2c1 | inactive | 
COc1cccc(CNC(=O)Cn2ncn3c(cc4ccccc43)c2=O)c1 | inactive | 
CC(C)(Oc1ccc(Cl)cc1)C(=O)OCC(=O)NCCc1ccc(S(N)(=O)=O)cc1 | inactive | 
O=C(NCCS(=O)(=O)N1CCN(c2ccc(F)cc2)CC1)c1ccc2c(c1)OCO2 | inactive | 
Cc1nc2nc(SCC(=O)N(Cc3ccccc3)C(C)C)nn2c(C)c1Cc1ccccc1Cl | inactive | 
O=C(COC(=O)CCc1nc2ccccc2c(=O)[nH]1)Nc1ccc(N2CCOCC2)cc1 | inactive | 
CCC(CC)c1nnc(NS(=O)(=O)Cc2ccccc2)s1 | inactive | 
COc1cc(C(=O)NCCS(=O)(=O)N2CCN(c3ccccc3)CC2)cc(OC)c1OC | inactive | 
Cc1ccc(S(=O)(=O)N(NC2=NS(=O)(=O)c3ccccc32)C(=O)c2ccccc2)cc1 | inactive | 
O=C(Nc1ccc2c(c1)OCCO2)C1CCCC1 | 9.53 µM (active) | 
c1cnc(N2CCN(c3ccc4ccccc4n3)CC2)nc1 | 5.36 µM (active) | 
CCc1ccc2oc(-c3ccc(NC(=O)c4cc5ccccc5o4)cc3)nc2c1 | inactive | 
O=C(N/N=C/c1ccc([N+](=O)[O-])cc1)C(=O)N1CCCC1 | inactive | 
COc1ccc(Cl)cc1NC(=O)CN(C)C(=O)c1ccc2n[nH]nc2c1 | inactive | 
CCOc1ccc(S(=O)(=O)Nc2nccs2)cc1 | inactive | 
Cc1ccc(Cl)cc1NC(=O)CSc1nc2ccccc2nc1Cc1ccccc1 | inactive | 
CC[C@]1(c2ccccc2OC)C(=O)N(C(=O)OC)N1C(=O)OC | inactive | 
C=CCNc1cnn(-c2ccc(C)cc2)c(=O)c1Cl | 15.1 µM (active) | 
CCOc1ccc(NC(=O)Nc2cc(C)on2)cc1 |  | -5.5% [at 2.3 µM]
COc1cccc(Cn2c(CNS(=O)(=O)c3ccc(Cl)s3)nc3cccnc32)c1 | inactive | 
Clc1ccc(COn2c(-c3ccc(Cl)cc3Cl)nc3ncccc32)cc1 | inactive | 
Cc1ccc(C(=O)CSc2ccccc2C(=O)O)cc1 | 4.26 µM (active) | 
C/C(N)=C(/C#N)C(=O)COC(=O)C1=NN(c2ccccc2)C(=O)CC1 | inactive | 
Cc1cccc(NC(=O)/C(=C\c2ccco2)NC(=O)c2ccccc2)c1 | inactive | 

SMILES | Potency | activity change, negative = inhibition
O=C(NCc1ccc(F)cc1)c1ccc(Cn2c(SCc3ccc(F)cc3)nc3cccnc32)cc1 | 4.78 µM (active) | 
COc1ccc(NC(=O)CSc2nccn2Cc2ccc3c(c2)OCO3)cc1 | inactive | 
CCCC[C@]12Cc3cc(OC)c(OC)cc3C(O1)C1=C(CC3(CCCCC3)OC1=O)O2 |  | -0.0926% [at 11.5 µM]
Cc1nc2ccccc2nc1N/N=C/c1ccc(O)cc1O | 12 µM (active) | 
O=C(Nc1cccnc1Cl)c1cc(-c2cccc(Cl)c2)on1 | inactive | 
COc1ccccc1N1CCN(S(=O)(=O)CCNC(=O)COc2ccc(F)cc2)CC1 | inactive | 
Cc1cccc(C(=O)N2CCC(c3nc4ccccc4s3)CC2)c1 | inactive | 
COc1ccc(-c2nnc3ccc(SCc4ccccc4)nn23)cc1 | inactive | 
CCN(CC)S(=O)(=O)c1ccc2c(c1)c(=O)c(C(=O)N1CCN(c3cccc(Cl)c3)CC1)cn2C | inactive | 
CCCN(C(=O)Cn1ncc2c([nH]c3ccc(C)cc32)c1=O)c1ccccc1C | inactive | 
COc1ccc(-c2onc(C)c2C)cc1S(=O)(=O)NCc1cccs1 | inactive | 
CC(C)Cn1c(=O)c2ccccc2n2c(CCC(=O)N3CCN(c4cccc(Cl)c4)CC3)nnc12 | inactive | 
CCN(CC)CC(=O)Nc1nn(-c2ccccc2)nc1C(N)=O | inactive | 
CCCCCN1CC(O)=C(c2ccccc2)C1=N | inactive | 
Cn1c(=O)n(C)c2cc(/C=N/NC(=O)c3cccc(Br)c3)ccc21 | inactive | 
CC(NS(=O)(=O)c1ccc(Cl)cc1)C(=O)Nc1ccc2c(c1)OCCO2 (centres undefined) | inactive | 
CCN(c1ccccc1)S(=O)(=O)c1cc(C(=O)NCc2ccccn2)ccc1C | inactive | 
O=C(NC1(C(F)(F)F)N=C(c2ccccc2)N(C2CCCCC2)C1=O)c1ccccc1F (centres undefined) | inactive | 
CCOc1cccc(NC(=O)Cn2nc(-c3ccc4c(c3)OCCO4)ccc2=O)c1 | inactive | 
COc1cccc2cc(C(N)=O)/c(=N\NC(=O)c3ccccc3)oc12 | 1.69 µM (active) | 
CN(Cc1ccccc1)C(=O)CCS(=O)(=O)c1cc(Br)cc2c1N(C(=O)C1CC1)CC2 | inactive | 
COc1ccc(Br)cc1C(=O)Nc1cccc(C)c1C | inactive | 
O=C(Nc1ccc2c(c1)CCC2)c1ccc(Br)s1 | 1.9 µM (active) | 
C=CCC1(CC=C)CCCN1C(=O)c1cc(COc2ccc(-n3cncn3)cc2)on1 | inactive | 
O=C(O)Cc1ccc(NC(=O)c2cccs2)cc1 | 12 µM (active) | 
Nc1nnc(SCC(=O)NCC(=O)Nc2ccc(F)c(F)c2F)s1 | inactive | 

SMILES | Potency | activity change, negative = inhibition
Cc1nnsc1C(=O)NCc1c(F)cccc1Cl | inactive | 
CCOC(=O)C1CCCN(CCSc2ccc(C)cc2)C1 (centres undefined) | inactive | 
Cc1ccc(-c2cn3cc([N+](=O)[O-])ccc3n2)cc1 | 0.757 µM (active) | 
Cc1ccc(CNC(=O)Cn2c(=O)ccc3cc(S(=O)(=O)N4CCCC4)ccc32)cc1 | inactive | 
Cc1oc2c(c1C(=O)Nc1ccc(F)c(F)c1)C1=NCCN1C=N2 | inactive | 
O=C(CSc1nnc(-c2ccccc2O)o1)NC1CCCCC1 | inactive | 
O=C(COC(=O)CNC(=O)c1ccccc1F)NCC(F)(F)F | inactive | 
COc1ccccc1C(=O)NC(CCSC)C(=O)NNC(=O)c1csc(N2CCOCC2)n1 (centres undefined) | inactive | 
Cc1ccc(NC(=O)CN(C)C(=O)COC(=O)c2nccnc2N)cc1 | inactive | 
CC(=O)c1ccc2c(ccc3ccccc32)c1 | 21.3 µM (active) | 
O=C(CCS(=O)(=O)c1cc(Br)cc2c1N(C(=O)C1CC1)CC2)Nc1ccc(Br)cc1F | inactive | 
CN(C(=O)CN1C(=O)S/C(=C\c2ccccc2F)C1=O)C1CCS(=O)(=O)C1 (centres undefined) | inactive | 
O=C(CN1C(=O)C2C3C=CC(C3)C2C1=O)Nc1nc(-c2ccccn2)cs1 (centres undefined) | inactive | 
COC(=O)C1(C)NC(c2ccc(C)cc2)C2C(=O)N(c3ccc(F)cc3)C(=O)C21 (centres undefined) | inactive | 
CN(C(=O)COC(=O)c1ccc(Br)o1)c1c(N)n(Cc2ccccc2)c(=O)[nH]c1=O | inactive | 
Cc1[nH]n(-c2ccccc2)c(=O)c1CCOC(=O)c1ccc(C(F)(F)F)cc1 | 21.3 µM (active) | 
CC(=O)NC(CC(=O)Nc1nc(-c2ccccc2)c(C(C)=O)s1)c1ccccc1 (centres undefined) | inactive | 
O=C(CN1CCCCCC1)NCCN1C(=O)S/C(=C\c2ccccc2Cl)C1=O | inactive | 
O=c1c2ccccc2ncn1CCCCOc1ccccc1F | inactive | 
Cc1ccc2oc(C(=O)Nc3ccc(S(=O)(=O)N4CCCCCC4)cc3)cc(=O)c2c1 | inactive | 
COc1cc2ccccc2cc1C(=O)N(CCN(C)C)c1nc2c(F)cccc2s1 | inactive | 
COCCN(C(=O)CC1CCCCC1)c1c(N)n(CC(C)C)c(=O)[nH]c1=O | inactive | 
COc1ccc(/C=C/C(=O)c2ccc(OC)cc2O)cc1 | 7.57 µM (active) | 
O=C(OCc1ccccc1F)c1ccc2c(c1)OCCO2 | 6.01 µM (active) | 
O=C(N/N=C/c1ccc(Cl)c(Cl)c1)c1ccc2nc[nH]c2c1 | 13.5 µM (active) | 
Cc1cc([N+](=O)[O-])ccc1NC(=O)C1CCCO1 (centres undefined) | inactive | 
